This excerpt belongs to a sample that is enriched for hits.
14-3-3g Raf: 14-3-3 gamma protein interaction modulation; P61981; FP, 14-3-3gamma / TMR-pS259-Raf peptide binding; inhibition, % at 40 µM; 160,000 tested, 0.19% active; AID 422; in the data active = inhibition above about 30%;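 note: 0% = protein plus tracer without compound and 100% = blank with tracer alone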
Target sequence (P61981 whole entry, looked up): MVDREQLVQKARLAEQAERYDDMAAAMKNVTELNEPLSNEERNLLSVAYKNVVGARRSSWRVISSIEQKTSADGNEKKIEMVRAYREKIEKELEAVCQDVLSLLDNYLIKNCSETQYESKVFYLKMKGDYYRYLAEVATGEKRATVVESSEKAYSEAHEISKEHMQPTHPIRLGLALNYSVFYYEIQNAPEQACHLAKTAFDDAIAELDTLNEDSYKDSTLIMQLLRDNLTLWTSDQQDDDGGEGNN
Numbers without * were called inactive; + = active, no number; ! = not confirmed by another sample.

SMILES	14-3-3g Raf
Oc1ccc(Cl)cc1C=Nc1ccc(-c2nc3cc(Cl)ccc3o2)cc1	84*
CC(O)CSc1nc(N)c2c3c(sc2n1)CC(C)CC3 (centres undefined)	5
CCc1ccc(C2=NC(c3cccnc3)NC(c3cc(Br)ccc3O)C2)cc1 (centres undefined)	-9
COc1ccc(S(=O)(=O)NCc2ccc(C(=O)NC3CCCCC3)cc2)cc1	-64
O=C(NCCc1ccccc1)c1cccn2c(=O)c3cc(Cl)ccc3nc12	-8
CCOC(=O)c1cnc2c(C#N)cnn2c1-c1ccccc1	0
O=C(Cn1cc(C(=O)C(F)(F)F)c2ccccc21)N1CCc2ccccc2C1	-7
CCOc1cccc(C(=O)Nc2cc(-c3nc4ccccc4o3)ccc2C)c1	-160
COC(=O)c1ccc(C2N=C(c3ccc(OC)cc3)CC(c3ccccc3O)N2)cc1 (centres undefined)	2
COC(=O)c1ccccc1NC(=O)c1nn(-c2ccc(C)cc2)c(=O)c2c1c1ccccc1n2C	6
O=C(O)C1CCCCN1S(=O)(=O)c1ccc(Cl)cc1 (centres undefined)	-12
CC12C=CC(O1)C1C(=O)N(c3cccc4ccccc34)C(=O)C12 (centres undefined)	-9
CCOC(=O)C1=C(C)NC(C)=C(C(=O)OCC)C1c1ccc(-c2ccccc2)o1	40*
CCN1C(=O)c2ccc(S(=O)(=O)N3CCCCCC3)c3cccc1c23	1
O=C(CCNC(=O)c1ccc(Br)o1)NCc1ccccn1	+!
O=C(NCC1CCCO1)C1c2ccccc2C(=O)N1Cc1ccccc1Cl (centres undefined)	-10
O=C(CSc1nc2c(c(=O)n1-c1ccc(F)cc1)SCC2)Nc1ccccc1F	-11
O=C(CNCc1ccccc1Cl)CSc1nc2[nH]ncc2c(=O)n1-c1cccc(C(F)(F)F)c1	-5
O=C(CCN1C(=O)c2ccccc2C1=O)NCc1ccccn1	177*
NC(=O)c1c(NC(=O)c2ccccc2Cl)sc2c1CCCC2	4
CCN(C(=O)CN1C(=S)NC(C)(C)CC1C)c1ccc(C)c(C)c1 (centres undefined)	-5
O=C(Nc1ccccc1)c1cccc(S(=O)(=O)Nc2ccc(C(=O)Oc3ccccc3)cc2)c1	-6
CSc1nnc2c3ccccc3n(CCc3ccccc3)c2n1	3
CC(C)Nc1cc2c(NC(C)C)onc2c2c1C(=O)c1ccccc1C2=O	87*
Nc1c2c3c(c(Cl)ccc3[nH]c1=O)C(=O)c1ccccc1-2	-4
SMILES	14-3-3g Raf
COc1cc(C=Nc2ccc(NC(C)=O)cc2)cc(OC)c1OC	-1
CCN1/C(=C/c2ccc3cc(OC)ccc3[n+]2CC)Sc2ccc(C)cc21	42*
CC(=O)N1c2ccc(S(=O)(=O)CCC(=O)NCc3ccc(C)cc3)cc2CC1C (centres undefined)	33*
O=C(Nc1ccccc1Cl)c1cc(S(=O)(=O)N2CCCc3ccccc32)ccc1F	4
CCSc1nnc2c(n1)OC(c1cc3c(cc1Cl)OCO3)Nc1ccccc1-2 (centres undefined)	21
O=C(c1ccccc1)N1CCN(C(=O)c2ccccc2)C2C1N(C(=O)c1ccccc1)CCN2C(=O)c1ccccc1 (centres undefined)	0
CCOC(=O)C1=C(C)NC(=O)NC1c1ccc(OCC)c(OCC)c1 (centres undefined)	-2
Cc1ccc([N+](=O)[O-])cc1S(=O)(=O)N1CCCCC1	5
C=CCSc1nnc2c(n1)OC(C)(C)Nc1ccc(Br)cc1-2	112*
CCC(=O)Nc1ccc(S(=O)(=O)Nc2cc(C)on2)cc1	-6
COc1ccc(OC)c(-n2cnc3cc(C(=O)O)ccc32)c1	-19
Cc1ccc(C)c(NC(=O)C2(C)CC3c4ccccc4C2c2ccccc23)c1 (centres undefined)	2
CN1C(=O)c2cccc3c(N4CCOCC4)ccc(c23)C1=O	-5
N#CC1(C#N)C(c2cccc(F)c2)C(C(=O)c2ccc(F)cc2)N2C=Cc3ccccc3C21 (centres undefined)	-58
Cc1ccc(C)c(Cn2c(CCNC(=O)c3ccc(F)cc3)nc3ccccc32)c1	4
COc1ccc(C2C(=O)N(C3CCC(C)CC3)CC(=O)N2CCc2ccc(Cl)cc2)cc1OC (centres undefined)	-2
Cc1ccc(S(=O)(=O)N2CCCC2C(=O)O)cc1 (centres undefined)	53*!
O=[N+]([O-])c1cc(Cl)cc(C=Nc2ccc(Cl)c(-c3nc4ccccc4o3)c2)c1O	-21
CCCCCCCNC(=O)C1(C)CC(=O)N=C2C=CC(C)=CN21 (centres undefined)	-7
CCCCSc1nnc2c(n1)OC(CC)Nc1ccc(Br)cc1-2 (centres undefined)	-35
CCc1ccccc1N(C)S(=O)(=O)c1ccc2[nH]cc(C(=O)O)c(=O)c2c1	63*
O=C1c2ccccc2C(=O)c2c(Br)cccc21	-2
CCS(=O)(=O)N1N=C(c2ccc(NS(C)(=O)=O)cc2)CC1c1ccc(F)cc1 (centres undefined)	92*
O=C(COc1ccc(Br)cc1)Nc1cccnc1	-11
C=CCn1c(SCc2ccc3c(c2)OCO3)nc2sc(C)c(C)c2c1=O	-8
SMILES	14-3-3g Raf
Cc1ccc(N2C(=O)CC(NCCc3c[nH]c4ccccc34)C2=O)cc1 (centres undefined)	3
CCn1c2ccc(Cl)cc2c2nc3ccccc3nc21	-7
Cc1cc(N)c2ccccc2n1	-2
O=C1c2ccccc2-c2nc(-c3ccccc3)cc3cccc1c23	-14
Cc1ccc2cc3cc(C(=O)NCCCN4CCN(C)CC4)oc3nc2c1	66*
Cc1ccc2c3c(ccc2n1)NC1=C(C(=O)CCC1)C3c1ccc(O)c(O)c1 (centres undefined)	-8
CCN(c1ccccc1)c1c([N+](=O)[O-])ccc2nonc12	-6
COc1cc(C)c(C)cc1S(=O)(=O)N1CCCCC1c1cccnc1 (centres undefined)	31*
CSc1nnc2c(n1)OC(c1ccc(OCC(=O)O)cc1)Nc1ccccc1-2 (centres undefined)	-3
Cc1ccc(S(=O)(=O)CCc2nnc(NC(=O)c3ccc(C)c([N+](=O)[O-])c3)s2)cc1	4
COc1ccc(C=Nc2ccc3nc(-c4ccccc4)[nH]c3c2)cc1OC	-11
O=C(Nc1cccc(C(F)(F)F)c1)c1ccc(NC(=O)C2CCCO2)cc1 (centres undefined)	-1
O=C1NC(c2ccc(C(F)(F)F)cc2)C(C(=O)c2ccccc2)C(O)(C(F)(F)F)N1 (centres undefined)	0
COc1ccc(CCNC(=O)c2sc3nc(C)nc(N4CCCCC4)c3c2C)cc1OC	-12
C=CCN=c1cc(-c2ccccc2)oc2ccc(C)cc12	-12
CCc1ccc(NC(=O)c2oc(=O)c3ccccc3c2-c2ccc(C)cc2)cc1	2
COc1ccc(C=Cc2cc(=O)c3ccccc3o2)cc1	1
CCOc1cc([N+](=O)[O-])cc(C=Nc2cccc(NC(=O)c3ccccc3)c2)c1O	-74
